Compound activity (PubChem BioAssay)
Rab9 prom act: qHTS Assay for Rab9 Promoter Activators; Huh7 Rab9 promoter-luciferase reporter, luminescence, 24 h; Potency, µM (doses to about 9.22 µM), without a hit: top-dose activation, negative = inhibition, most hits filed as activators; 2.8% of 320,000 active; further: % of control where 0% means no effect; nearly all actives have a fitted effect of over 60% in size
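Quantitative HTS format; Huh7 Rab9-luciferase reporter cells (1500/well) receive compound 2 h post-plating, incubate 24 h at 37 °C, then get luciferase reagent for 10 min before luminescence reading.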
SMN2 splice enh: qHTS Assay for Enhancers of SMN2 Splice Variant Expression; HEK293 SMN2-luciferase splicing reporter, luminescence, 30-36 h; Potency, µM (highest dose often 46.1 µM), for inactives: at the top dose activity change, positive = activation, most hits filed as activators; 2.8% of 210,000 active; AID 1458, 2008; further: % of control where 0% means no effect; nearly all actives have a fitted effect of over 55% in size
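HEK293 cells carry an SMN2 minigene-luciferase reporter in which exon 7 inclusion puts luciferase in frame. Cells were seeded at 2000 cells/well, attached for 10-12 hours, then exposed to compounds for 30-36 hours at 37C before ONE-Glo luminescence.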
Luc counter: Counterscreen for Luciferase (Kinase-Glo TM) Inhibition; AID 1379, 2008; Kinase-Glo luciferase, ATP luminescence, 8 min; 0.28% of 200,000 active; Luciferin 4-monooxygenase (Photuris pensylvanica), Q27757; Potency, µM (series often up to 38.3 µM), for the others: at the highest dose activity change, negative = inhibition, hits mostly inhibitors; further: on the % scale 0 is the no-effect control and ±100 the full control effect; nearly all actives have a fitted effect of over 60% in size
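Luminescence was the read-out, taken after 8-minute incubation at ambient temperature. Luciferase turned over luciferin with 10 uM ATP in imidazole pH 7.2 buffer containing KCl, MgCl2, Tween 20 and BSA.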
FLuc modulator: qHTS profiling assay for firefly luciferase inhibitor/activator using purifed enzyme and Km concentrations of substrates (counterscreen for miR-21 project). Luciferin 4-monooxygenase (Photinus pyralis), P08659. purified FLuc, Km substrates, luminescence inhibition. Potency, µM (titrated, usually from 57.5 µM), for the others: at the top dose activity change, negative = inhibition, usual class: inhibitors. 6.9% of 360,000 active. AID 588342, 2011;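 further: plate controls were vehicle for no effect and reference inhibitor for full effect; nearly all actives have a fitted effect of over 55% in size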
Target sequence (P08659 whole entry, looked up): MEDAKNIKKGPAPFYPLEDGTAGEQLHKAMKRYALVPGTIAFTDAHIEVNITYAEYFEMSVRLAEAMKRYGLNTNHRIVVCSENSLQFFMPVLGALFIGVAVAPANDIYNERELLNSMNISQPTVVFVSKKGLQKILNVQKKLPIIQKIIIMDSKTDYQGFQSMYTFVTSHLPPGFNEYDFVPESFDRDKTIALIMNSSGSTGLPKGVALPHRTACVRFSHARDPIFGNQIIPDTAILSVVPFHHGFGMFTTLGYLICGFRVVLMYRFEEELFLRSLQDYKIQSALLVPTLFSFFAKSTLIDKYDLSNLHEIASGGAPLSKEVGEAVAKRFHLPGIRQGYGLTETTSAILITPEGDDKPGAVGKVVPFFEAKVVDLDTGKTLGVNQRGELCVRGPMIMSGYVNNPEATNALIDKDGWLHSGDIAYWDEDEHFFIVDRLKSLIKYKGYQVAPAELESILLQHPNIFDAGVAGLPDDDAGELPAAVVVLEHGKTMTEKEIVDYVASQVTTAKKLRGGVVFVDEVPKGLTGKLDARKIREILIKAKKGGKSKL
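Purified P. pyralis luciferase (10nM final) with 10uM D-luciferin and 10uM ATP (Km levels) in 50mM Tris acetate pH 7.5, 10mM Mg acetate, 0.01% Tween-20, 0.05% BSA; qHTS 6-point titration, ~60 µM downward; luminescence read.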
ELG1 genotox: qHTS screen for small molecules that induce genotoxicity in human embryonic kidney (HEK293T) cells expressing luciferase-tagged ELG1; 1.3% of 330,000 active; HEK293T ELG1-luciferase reporter, luminescence, 16 h; Potency, µM (highest dose often 46 µM), inactives show at the top dose activity change, positive = activation, most hits filed as activators; further: % of control where 0% means no effect; nearly all actives have a fitted effect of over 60% in size
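HEK293T cells expressing luciferase-tagged ELG1 were treated with compound or DMSO for 16 hr at 37°C. Luciferase activity was then read after 30 min with ONE-Glo at room temperature; rising signal flags genetic stress.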
NPC1 promoter act: qHTS Assay for NPC1 Promoter Activators; Huh7 NPC1 promoter luciferase reporter, 24 h; Potency, µM (doses to about 9.22 µM), without a hit: at the highest dose activation, most hits filed as activators; 2.4% of 320,000 active; AID 485313, 2010; further: % of control where 0% means no effect; nearly all actives have a fitted effect of over 60% in size
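Stable NPC1-promoter luciferase Huh7 line; cpd (DMSO) 24 h, 37 °C, 5% CO2; Amplite luciferase reagent 10 min RT; luminescence readout. qHTS format.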
* = called active by the depositor; ? = inconclusive; / = not tested or not shown; ! = not confirmed by another sample; [ ] = another dose, or the depositor's remark. In the library only some 7.5% were active in any assay of this set; here they are far more common. The call rests on the fitted dose curve; in most records, active means well fitted curve in the direction sought with a large enough effect; inconclusive means small, poorly fitted or top-dose-only effect, or another doubt; inactive means no such curve, though single readings can be large; an effect the other way counts as inactive or inconclusive. Potency means the concentration at half of the fitted maximal effect.

SMILES | Rab9 prom act | SMN2 splice enh | Luc counter | FLuc modulator | ELG1 genotox | NPC1 promoter act
COc1cccc(CNC(=O)C(NS(=O)(=O)c2ccc3c(c2)CCN3C(C)=O)C(C)C)c1 (stereo unspecified) | -1.8% | -5.7% | / | -14.5% | 1.4% | 12.3%
O=C(O)/C=C/C(=O)Nc1cccc2cccnc12 | 11.3% | / | / | ? | 5.9% | 2.2%
O=C(CNC(=O)c1ccccc1F)OCCCOC(=O)CNC(=O)c1ccccc1F | 10.8% | / | / | -1.8% | 0.0% | -1.0%
Cc1cccc(OCC(=O)Nc2nccs2)c1C | 0.355µM* | / | / | 1.51µM* | 2.06µM* | 0.355µM*
COc1ccc2nc3sc(C(=O)Nc4cc(Cl)c(OC)cc4OC)cc3cc2c1 | / | 1.3% | / | -9.6% | / | /
Cc1ccc(/C=N/NC(=O)C(O)c2ccccc2)o1 (stereo unspecified) | 0.5% | / | / | -1.3% | 0.6% | -1.5%
Cc1c(OCC(=O)Nc2cccnc2)ccc2c3c(c(=O)oc12)CCC3 | 28.0% | / | / | 19µM* | 12.8% | 29.9%
CC(C)OC(=O)c1cccc(C(=O)O)n1 | -0.7% | -8.9% | -4.7% | 0.1% | 0.2% | -5.9%
CC(C)C(NC(=O)c1ccc(C(C)(C)C)cc1)C(=O)OCC(=O)NC(=O)Cc1ccccc1 (stereo unspecified) | -4.0% | 17.4% | -0.3% | 21.3µM* | 0.3% | 1.4%
COc1cc(O)c(C(=O)/C=C/c2ccc(OC)c(O)c2)c(OC)c1 | / | -25.9% | -6.8% | / | / | /
O=C(NCc1ccco1)c1cc2ccccc2c(=O)o1 | 9.8% | / | / | 15.1µM* | 15.0% | 12.5%
CCOC(=O)c1sc(NC(=O)c2ccc(S(=O)(=O)N(C)C)cc2)cc1C | -6.4% | -19.5% | 2.0% | -26.3% | -20.4% | -10.2%
COc1ccc(OCCCCn2c(C3CC(=O)N(c4cccc(Cl)c4)C3)nc3ccccc32)cc1 (stereo unspecified) | / | -31.7% | / | -0.7% | / | /
Cc1cccc(CNC(=O)c2sc3ncnc(N(C)C4CCCCC4)c3c2C)c1 | / | / | / | 6.8% | / | /
Nc1nn(-c2ccccc2)c(N)c1N=Nc1cccc(F)c1 | ? | / | / | 4.26µM* | 6.51µM* | ?
CCN(CC)C(=O)CSc1ncnc2c(-c3cccs3)nsc12 | 3.16µM* | 13.1% | 2.1% | -12.2%[2.3 µM] | 10.7% | ?
COc1cccc(C2C(=O)N(C3CCCCC3)CC(=O)N2Cc2ccc(Cl)cc2)c1 (stereo unspecified) | / | / | / | 6.4% | / | /
Cc1cc(NC(=O)C(C)C)ncc1NC(=O)c1ccccn1 | 3.16µM* | 12.6µM* | -3.3% | ? | ? | ?
Cc1cc(=O)[nH]c2c(C)cc(S(=O)(=O)NCc3ccccc3)cc12 | 2.1% | / | / | 1.9% | -1.2% | 3.2%
CC(C)CCN(C(=S)Nc1cccc(F)c1)C1CCN(C(C)C)CC1 | -5.2% | -72.0% | -0.3% | 1.0% | -6.9% | -3.0%
C=CCn1c(C)cc(-c2csc(NC(=O)C3=COCCO3)n2)c1C | 1.58µM* | / | / | 9.53µM* | ? | 2.24µM*
CC1(c2ccc(NC(=O)c3ccccc3F)cc2)CC1(Cl)Cl (stereo unspecified) | 2.51µM* | / | / | 8.49µM* | ? | 3.55µM*
NC(=O)c1nc(Nc2ccccc2)sc1NC(=O)c1ccccc1Br | / | / | / | -2.5% | / | /
Cc1ccc(S(=O)(=O)N(C)c2ccc(C(=O)Nc3cccnc3)cc2)cc1 | -2.5% | / | / | 1.7% | -15.1% | -2.6%
Nc1ccc2oc(-c3ccccc3Cl)nc2c1 | 0.447µM* | 2.82µM* | -10.4% | 1.35µM* | 3.66µM* | ?
SMILES | Rab9 prom act | SMN2 splice enh | Luc counter | FLuc modulator | ELG1 genotox | NPC1 promoter act
CCc1ccc(NC(=S)NC(=O)CC(C)C)cc1 | ? | 8.91µM* | -4.2% | 7.57µM* | ? | ?
CC(=O)c1sc(NC(=O)c2cc(S(=O)(=O)N3CCOCC3)ccc2F)nc1C | -8.3% | / | / | / | -0.2% | 0.3%
CCOc1ccc2[nH]c(C(=O)N/N=C/c3cc(OC)c(OC)c(OC)c3)cc2c1 | 7.5% | / | / | 4.78µM* | -11.1% | 18.1%
Cc1ccccc1CN1CCN(c2nc3ccccc3s2)CC1 | 1.41µM* | / | / | 4.78µM* | 20.6µM* | 1.58µM*
Clc1ccc(Nc2ncnc3c2cnn3-c2ccccc2)cc1 | ? | 42.6% | 1.6% | 13.5µM* | 11.6µM* | ?
CCOc1ccc(/C=N/NC(=O)c2cc3c(OC)cc(OC)cc3[nH]2)cc1OC | -2.2% | / | / | 15.1µM* | -8.7% | -2.3%
Cc1nc2nc(-c3ccccc3)cn2nc1C | / | 8.91µM* | 10µM* | 2.39µM* | / | /
Cc1ccc(NC(=O)n2ncc3c(C)cccc32)c(C)c1 | 0.316µM* | / | / | 2.39µM*! | ? | 0.398µM*
CCN(Cc1ccccc1)c1ncnc2c1cnn2-c1ccc(F)cc1 | / | / | / | 7.57µM* | / | /
CC(C)CN(c1ccccc1)S(=O)(=O)c1nnc(NC(=O)c2ccco2)s1 | -0.1% | / | / | 0.849µM*! | -3.1% | 1.6%
COc1ccc(N/N=C(/Oc2ccc([N+](=O)[O-])cc2)C(C)=O)cc1 | -1.4% | -8.6% | -1.9% | 1.3% | 6.0% | -5.9%
Cc1cc(C(=O)COC(=O)CNC(=O)c2ccccc2)c(C)n1CC1CCCO1 (stereo unspecified) | -12.2% | -6.3% | -1.7% | 19µM* | 8.3% | -4.0%
Cc1cccc(-n2ncc3c(NNC(=O)c4ccco4)ncnc32)c1 | 11.3% | / | / | ? | 5.8% | 1.8%
COc1ccc(/C=C/C(=O)NC(=S)NNC(=O)c2ccco2)cc1 | -2.1% | -1.1% | 0.6% | -14.9% | 0.6% | -7.9%
Cc1cc(S(=O)(=O)N2CCN(Cc3noc(CCC(=O)N4CCCCC4)n3)CC2)ccc1F | / | / | / | -1.4% | / | /
O=C(Nc1cccc(-c2nc3ccccc3[nH]2)c1)c1ccccc1F | / | -18.4% | / | 10.7µM* | / | /
COc1cc(NC(=O)Cn2cc(S(=O)(=O)N3CCC(C)CC3)c3ccccc3c2=O)cc(OC)c1OC | / | ? | / | 4.6% | / | /
COc1cc(/C=C(\C#N)C(=O)Nc2nnc(C(F)(F)F)s2)ccc1OCc1ccc(C(F)(F)F)cc1C(F)(F)F | -35.5%[46.1 µM] | / | / | / | / | -31.4%[46.1 µM]
Cc1cccc(/C=N/NC(=O)c2ccc(Br)cc2)c1 | ? | ? | -1.0% | 3.38µM* | ? | 13.9%
COc1cccc(-c2nnc(-c3ccccc3NC(=O)c3ccc(C(C)(C)C)cc3)o2)c1 | 13.7% | / | / | 2.39µM* | 3.2% | -1.6%
O=C(Nc1ccc2oc(-c3ccncc3)nc2c1)c1ccccc1Cl | / | 0.2% | / | ? | / | /
CCc1nc2oc3ccccc3c(=O)c2c(=O)n1-c1ccccc1 | 2.9% | 11.2µM* | -1.9% | -1.0% | 13µM* | 14.5%
O=C(Nc1ccc(C(=O)N2CCCCC2)cc1)c1cccs1 | 13.3% | / | / | ? | ? | 13.8%
